From PubChem BioAssay
The entries come from a sample that favours hits as a whole.
RBX1-CUL1 inh: inhibitors of human ROC1-CUL1 ubiquitin ligase activity. P62877+Q13616. in vitro K48 di-Ub FRET, acceptor:donor ratio, 45 min. inhibition, % at 10 µM. 140,000 compounds, 0.6% hits. AID 1347404; in the data active means inhibition above about 25%
An asterisk follows results filed as active.

SMILES	RBX1-CUL1 inh
CCn1c(=O)c2c(nc3n(-c4ccc(C)cc4)c(C)c(C)n23)n(C)c1=O	-5
O=C(NCCN1CCCCC1)c1ccc(Cl)cc1Cl	4
CCC(C)N1C(=O)S/C(=C/c2ccc(-c3cc(C(=O)O)ccc3Cl)o2)C1=O (stereo unspecified)	15
CCOc1cc(/C=C2\C(=O)NN(c3ccccc3)C2=O)cc(Cl)c1OCCOc1ccc(C)cc1C	14
CCN(CCO)C(=O)c1cc(C(C)(C)C)cc(C(C)(C)C)c1	1
CC(=O)Oc1ccc(OC(C)=O)c2c1C(=O)C=CC2=O	99*
COC(=O)c1c(C)sc(-c2c(-c3ccc4c(c3)OCCO4)[nH]c3[nH]c(=O)[nH]c(=O)c23)c1O	8
Oc1ccc(-c2cnc3ccccc3n2)cc1O	84*
COc1cc(/C=C2\C(=O)NN(c3ccccc3)C2=O)ccc1OCc1ccccc1	14
CSc1nnc(NS(=O)(=O)c2ccc(F)cc2)s1	6
O=C1C(=O)N(c2nnc(SCc3ccc(Cl)cc3)s2)C(c2cccs2)C1C(=O)c1cc2ccccc2o1 (stereo unspecified)	45*
C=CCOc1ccc(/C=C2\C(=O)NC(=S)N(c3cccc(Cl)c3Cl)C2=O)cc1	-2
CC1CCCCN1C(=O)c1ccc(CNS(=O)(=O)c2cccc(C(F)(F)F)c2)cc1 (stereo unspecified)	7
CC(C)CCNC(=O)/C=C/c1ccc(Cl)c(Cl)c1	-3
Cc1ccc(C2c3c(n[nH]c3-c3ccc4ccccc4c3)OC(=N)C2C#N)o1 (stereo unspecified)	-2
COc1ccc(/C(C)=N\N2CCN(Cc3cccc4ccccc34)CC2)cc1	-3
COc1ccc(-c2c(Cl)nc(N3CCCCC3)c(=O)n2-c2ccccc2)cc1OC	10
CCCC(=O)Nc1nc2c(Cl)cccc2s1	5
O=C(c1ccc(N2CCCC2)cc1)N1CCC(c2cc(=O)[nH]cn2)CC1	-2
O=C1NN(c2ccc(Cl)c(Cl)c2)C(=O)/C1=C/c1cccc(OC(=O)c2cccs2)c1	15
O=C(NCCc1ccccn1)c1csc2nc(-c3cccc(F)c3)cn12	-8
O=C(Nc1ccc(Oc2ccccc2)cc1)c1cc(F)c(Cl)nc1Cl	4
Cc1ccc(C(=O)Nc2ccc(C)c(O)c2)cc1	-12
O=c1[nH]cccc1I	66*
Cc1cccc(N2C(=O)c3cccc4cccc(c34)C2=O)n1	-3
SMILES	RBX1-CUL1 inh
Nc1c(C(=O)Nc2ccc(Cl)cc2)sc2nc(-c3ccc4c(c3)OCO4)ccc12	7
CCOC(=O)C1(Cc2ccc(F)cc2F)CCCN(C(=O)C2CC2)C1 (stereo unspecified)	3
CS(=O)(=O)Nc1cccc(Cl)c1	7
Cc1cccc(N2CC(C(=O)OCC(=O)c3ccc(Br)cc3)CC2=O)c1C (stereo unspecified)	-5
O=C1NC(=S)S/C1=C/c1ccccn1	-4
CCOC(=O)c1cnc(Nc2cccc(C(F)(F)F)c2)[nH]c1=O	1
Clc1ccc2c(NCCN3CCN(CCCN4CCN(CCNc5ccnc6cc(Cl)ccc56)CC4)CC3)ccnc2c1	0
NC(=O)N/N=C/c1cccc(OCc2ccc(Cl)cc2)c1	1
CCOc1cc(/C=C2\C(=O)NN(c3ccc(I)cc3)C2=O)ccc1O	0
O=C(N/N=C/c1cc([N+](=O)[O-])ccc1O)c1ccc(C(=O)N/N=C/c2cc([N+](=O)[O-])ccc2O)o1	98*
COc1ccc(C2C3=C(N=c4s/c(=C/c5cccc(OC)c5O)c(=O)n42)c2ccccc2CC3)cc1 (stereo unspecified)	-9
Cc1ccc(N2NC(=O)/C(=C/c3cccc(Br)c3)C2=O)cc1	-12
CCN=C1CC=CC=C(c2ccc3ccccc3n2)C1=O	-4
O=C1CC(C(F)F)=Nc2ccccc2N1	7
CC(C)(C)OC(=O)c1sc2nc(-c3cccs3)cc(C(F)(F)F)c2c1N	-14
Cc1ccc(-n2c(-c3ccncc3)n[nH]c2=S)cc1	7
COc1cccc(OCc2nc(C(=O)NCc3cnn(C)c3)co2)c1	5
O=C(c1ccc2ccccc2c1)C1CCCN(C(=O)CCN2CCCC2=O)C1 (stereo unspecified)	-5
CCCCCCSc1nnc2c(n1)OC(c1ccccc1Cl)N(C(C)=O)c1ccccc1-2 (stereo unspecified)	-2
NC(=O)c1c(SCC(=O)c2ccccc2)sc(C(=O)c2ccccc2)c1N	31*
O=C1/C(=C\c2ccco2)SC(=S)N1c1cccc(O)c1	9
CSc1nc(-c2ccc(Cl)cc2)c(C#N)c(=O)[nH]1	9
CC(C)(C)c1ccc(S(=O)(=O)Nc2ccc(O)c(C(=O)O)c2)cc1	4
O=C1C2C(c3ccc(Br)cc3)OC3(C(=O)c4ccccc4C3=O)C2C(=O)N1c1cccc(C(F)(F)F)c1 (stereo unspecified)	-4
CC(=O)Nc1ccc2c(c1)C1C=CCC1C(c1ccccc1F)N2 (stereo unspecified)	-7
SMILES	RBX1-CUL1 inh
COc1ccc(C)cc1NC(=O)CSc1nnc(Cc2ccccc2)o1	0
CCN1CCN(CCCNC(=O)c2ccc3c(c2)sc2nc(-c4ccc(C)cc4)cn23)CC1	-54
CCOc1ccc(/C=N/NC(=O)c2cc3c(ccc4ccccc43)o2)c(OCC)c1	4
Cc1ccc(C)c(-c2[nH]c3c(c2-c2c(-n4cccc4)n(C)c(=O)n(C)c2=O)c(=O)n(C)c(=O)n3C)c1	9
CCOc1c(I)cc(I)cc1/C=C1/C(=O)N(c2ccc(Cl)c(Cl)c2)N=C1C	-2
CCSc1nc(C)c(CC(=O)O)c(=O)[nH]1	12
COc1cc(/C=C2\C(=O)NN(c3ccccc3)C2=O)cc(Cl)c1OCCCOc1ccccc1	93*
CC(C)(O)C(=O)/C=C/c1ccccc1	13
Cc1nc(SCC(=O)Nc2ccc3c(c2)OCCO3)c2c3c(sc2n1)CCCC3	42*
CCN=C1CC=C(Br)C=C(C(=O)/C=C/c2ccc(N(C)C)cc2)C1=O	6
CC1=NNC(=O)C1N=Nc1c(C)n(C)n(-c2ccccc2)c1=O (stereo unspecified)	39*
CC1=NN(c2ccc(Cl)c(C(=O)O)c2)C(=O)/C1=C\c1cnn(-c2ccc(C)c(C)c2)c1	100*
Cc1ccc(NS(=O)(=O)c2ccccc2)c(O)c1	11
O=C1N(Cc2cccc(F)c2F)CCCC1(O)CNC1CCCC1 (stereo unspecified)	94*
CCc1ccc(-c2cc(C(F)(F)F)n3nc(C(=O)Nc4ccc(Cn5nc(C)cc5C)cc4)cc3n2)s1	-8
COc1cc(/C=C2\C(=O)N(c3ccccc3Cl)N=C2C)cc(I)c1O	78*
CCOc1cc(/C=C2\C(=O)N(c3cccc(C(=O)O)c3)N=C2C(F)(F)F)ccc1OCC(=O)Nc1ccccc1OC	15
c1ccc(-c2[nH]c(-c3ccc4ncccc4c3)nc2-c2ccc3ccccc3c2)cc1	5
O=C1CCC(CCC(=O)N2CCN(c3ncccn3)CC2)(Cc2ccc(-c3ccccc3)cc2)N1 (stereo unspecified)	3
Cc1ccc(C2C(C(=O)c3cc4ccccc4o3)C(=O)C(=O)N2CCCn2ccnc2)cc1 (stereo unspecified)	7
O=C1NN(c2ccc(Cl)cc2)C(=O)/C1=C\c1ccc(F)cc1	38*
Cc1cc(C)c2c(=O)[nH]c(SCC(=O)c3ccc(O)c(O)c3)nc2n1	4
CCOC(=O)C1(CCCc2ccccc2)CCCN(C(=O)c2ocnc2C)C1 (stereo unspecified)	4
